Reference: PubChem BioAssay (NCATS)
“And” between values parts separate entries of the source, which are not always exact repeats. Identical values can stand only once. Results filed as inconclusive are left out. Some compounds were tested as several samples or in several runs, with calls that do not always agree. The source made the active and inactive calls. Calls follow the shape of the dose curve; as a rule, active = well fitted curve in the direction sought with a large enough effect; inconclusive = small, poorly fitted or top-dose-only effect, or another doubt; inactive = no such curve, though single readings can be large; an effect the other way counts as inactive or inconclusive.

What was measured:
[1] = molecular target: Cytochrome P450 2C9 (Homo sapiens) (UniProt P11712); assay: qHTS Assay for Inhibitors and Substrates of Cytochrome P450 2C9 (AID 883); also: nearly all actives have a fitted effect of over 60% in size; also: potency is read from the fitted curve at half-maximal effect; as to activity change, negative = inhibition: % is scaled to controls: 0 for no effect and ±100 for the full control effect
Procedure, shortened: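 Luminescent read-out of deoxyluciferin hydroxylation, normalized to 57uM sulphaphenazole (AC100). Reaction: 10nM enzyme, 100uM Luciferin-H (equal to KM), 25mM KPO4, 10 min compound preincubation, then 60 min with NADPH regeneration, both at 37C.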

[2] = molecular target: Cytochrome P450 3A4 (Homo sapiens) (UniProt P08684); assay: qHTS Assay for Inhibitors and Substrates of Cytochrome P450 3A4 (AID 884); also: nearly all actives have a fitted effect of over 50% in size; also: potency is read from the fitted curve at half-maximal effect; as to activity change, negative = inhibition: series mostly up to about 57 µM; % is scaled to controls: 0 for no effect and ±100 for the full control effect
Procedure, shortened: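 20 nM human CYP3A4 with 25 uM Luciferin-PPXE (at KM) in 200 mM KPO4, preincubated 10 min with compound; NADPH regeneration started a 60 min RT reaction. Luciferin detected by luminescence, normalized to 57 uM ketoconazole as full inhibition.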

[3] = molecular target: Cytochrome P450 3A4 (Homo sapiens) (UniProt P08684); assay: qHTS Assay for Activators of Cytochrome P450 3A4 (AID 885); also: nearly all actives have a fitted effect of over 65% in size
Procedure, shortened: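 Quantitative HTS format: compounds preincubated with 20nM human CYP3A4 and Luciferin-PPXE substrate at KM, reaction started by NADPH regeneration, stopped after 60 min, luciferase luminescence read 20 min later.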

[4] = molecular target: Cytochrome P450 2D6 (Homo sapiens) (UniProt P10635); assay: qHTS Assay for Inhibitors and Substrates of Cytochrome P450 2D6 (AID 891);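 also: luciferin methyl ether substrate demethylated by CYP2D6 with NADPH regeneration; % is scaled to controls: 0 for no effect and ±100 for the full control effect; nearly all actives have a fitted effect of over 60% in size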
Procedure, shortened: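 Human CYP2D6 (5 nM) with 30 uM Luciferin-ME EGE (at Km) in 100 mM KPO4, compound preincubated 10 min, then NADPH regeneration system for 60 min at room temperature. Luciferin read by luminescence; normalized to 1.43 uM quinidine.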

[5] = molecular target: Cytochrome P450 2C19 (Homo sapiens) (UniProt P33261); assay: qHTS Assay for Inhibitors and Substrates of Cytochrome P450 2C19 (AID 899); also: nearly all actives have a fitted effect of over 60% in size; also: potency is read from the fitted curve at half-maximal effect
Procedure, shortened: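 Luminescence readout of luciferin formed from 10uM Luciferin-H EGE (KM level) by 5 nM CYP2C19 in 50mM KPO4. 60 min NADPH-driven reaction at 37C after 10 min compound preincubation; data scaled to 57uM ketoconazole inhibition.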

Chain of Cytochrome P450 2C19 (Homo sapiens) (P33261 whole entry, looked up): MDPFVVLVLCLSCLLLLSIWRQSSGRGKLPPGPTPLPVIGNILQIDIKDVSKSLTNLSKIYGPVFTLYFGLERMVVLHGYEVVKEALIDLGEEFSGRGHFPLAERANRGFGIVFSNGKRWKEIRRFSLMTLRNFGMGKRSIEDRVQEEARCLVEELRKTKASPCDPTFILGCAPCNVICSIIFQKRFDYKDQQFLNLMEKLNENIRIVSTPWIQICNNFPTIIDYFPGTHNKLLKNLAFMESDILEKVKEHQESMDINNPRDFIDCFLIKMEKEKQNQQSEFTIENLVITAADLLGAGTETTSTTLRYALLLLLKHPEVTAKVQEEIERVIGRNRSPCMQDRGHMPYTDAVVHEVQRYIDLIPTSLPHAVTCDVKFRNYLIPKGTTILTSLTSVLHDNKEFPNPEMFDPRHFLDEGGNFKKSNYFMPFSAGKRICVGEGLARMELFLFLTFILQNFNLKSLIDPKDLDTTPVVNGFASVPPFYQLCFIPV
Chain of Cytochrome P450 2D6 (Homo sapiens) (P10635 whole entry, looked up): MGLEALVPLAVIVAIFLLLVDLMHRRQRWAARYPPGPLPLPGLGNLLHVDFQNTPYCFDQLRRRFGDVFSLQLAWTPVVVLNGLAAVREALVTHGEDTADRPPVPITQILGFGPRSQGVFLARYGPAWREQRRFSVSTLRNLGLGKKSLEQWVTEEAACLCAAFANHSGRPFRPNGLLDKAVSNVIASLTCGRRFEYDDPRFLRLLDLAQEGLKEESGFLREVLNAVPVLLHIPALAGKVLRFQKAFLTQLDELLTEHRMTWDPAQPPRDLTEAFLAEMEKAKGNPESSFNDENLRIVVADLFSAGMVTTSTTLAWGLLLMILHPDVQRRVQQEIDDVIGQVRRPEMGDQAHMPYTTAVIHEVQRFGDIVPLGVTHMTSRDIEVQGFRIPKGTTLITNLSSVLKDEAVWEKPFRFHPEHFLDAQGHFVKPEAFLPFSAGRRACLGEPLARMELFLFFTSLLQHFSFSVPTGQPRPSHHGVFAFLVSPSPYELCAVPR
Chain of Cytochrome P450 3A4 (Homo sapiens) (P08684 whole entry, looked up): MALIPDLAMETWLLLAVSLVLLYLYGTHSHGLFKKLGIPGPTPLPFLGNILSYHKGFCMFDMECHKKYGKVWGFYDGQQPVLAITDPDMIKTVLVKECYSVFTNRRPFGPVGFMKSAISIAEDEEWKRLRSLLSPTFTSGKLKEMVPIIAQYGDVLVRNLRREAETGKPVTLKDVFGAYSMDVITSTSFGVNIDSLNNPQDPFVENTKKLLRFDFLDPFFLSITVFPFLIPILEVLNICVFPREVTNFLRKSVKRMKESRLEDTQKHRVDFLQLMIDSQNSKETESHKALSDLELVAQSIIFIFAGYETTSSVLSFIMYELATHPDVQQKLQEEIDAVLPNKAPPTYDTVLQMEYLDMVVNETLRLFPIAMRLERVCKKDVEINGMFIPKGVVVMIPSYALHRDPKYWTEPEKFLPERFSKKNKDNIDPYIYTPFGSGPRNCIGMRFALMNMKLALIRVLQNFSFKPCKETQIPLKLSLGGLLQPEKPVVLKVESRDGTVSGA
Chain of Cytochrome P450 2C9 (Homo sapiens) (P11712 whole entry, looked up): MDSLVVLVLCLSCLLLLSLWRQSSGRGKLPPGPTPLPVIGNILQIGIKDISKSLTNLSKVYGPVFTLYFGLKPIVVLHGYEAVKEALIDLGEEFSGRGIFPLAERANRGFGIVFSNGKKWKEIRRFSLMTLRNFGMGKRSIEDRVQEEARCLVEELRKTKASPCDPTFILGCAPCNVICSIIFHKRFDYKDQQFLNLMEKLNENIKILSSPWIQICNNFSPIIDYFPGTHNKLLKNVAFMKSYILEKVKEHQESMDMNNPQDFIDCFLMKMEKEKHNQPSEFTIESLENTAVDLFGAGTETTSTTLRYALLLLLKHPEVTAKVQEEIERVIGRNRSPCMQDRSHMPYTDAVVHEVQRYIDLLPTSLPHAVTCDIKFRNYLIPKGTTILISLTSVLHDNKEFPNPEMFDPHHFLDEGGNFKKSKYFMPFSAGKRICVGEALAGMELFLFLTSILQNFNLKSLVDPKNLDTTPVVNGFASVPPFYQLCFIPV

CCCCCCC1Cc2cc(OC)c(OC)cc2C(C(C(=O)OCC)C(=O)OCC)O1 (centres undefined)
Potency [1]: inactive | Potency [2]: 3.16 µM (active) and 1.58 µM (active) | activity change, positive = activation [3]: -66.2% [at 11.4 µM] (inactive) and -65.3% [at 11.4 µM] (inactive) | Potency [4]: inactive | Potency [5]: inactive and 3.16 µM (active)

COC(=O)C/C=C\[C@@H](C)[C@@H](/C=N\O[C@@H](C)c1cc(-c2c(C)cc(C)cc2C)no1)NS(=O)(=O)c1ccc(C)cc1
Potency [1]: 2.51 µM (active) | Potency [2]: 3.16 µM (active) | activity change, positive = activation [3]: -103% [at 11.4 µM] (inactive) | Potency [5]: 3.16 µM (active)

CC12C=C(/C=C/c3ccc(Br)cc3)C(C)(C1)C(c1ccc(Br)cc1)CC2=O (centres undefined)
Potency [1]: 2.51 µM (active) | Potency [2]: 3.98 µM (active) | activity change, positive = activation [3]: -72.7% [at 11.4 µM] (inactive) | Potency [5]: inactive

COC(=O)C1=C2N(Cc3ccccc3)C(C)=C(C(=O)OC)C(c3ccccc3)N2C(=O)[C@](O)(C(=O)OC)C1 (some centres undefined)
Potency [1]: inactive | activity change, negative = inhibition [2]: -26.5% [at 11.4 µM] (inactive) | activity change, positive = activation [3]: -51.3% [at 11.4 µM] (inactive) | Potency [4]: inactive | Potency [5]: inactive

CCN1C(C)=C(C(=O)OC)C(c2ccccc2)N2C(=O)[C@](O)(C(=O)OC)C(c3ccccc3)C(C(=O)c3ccccc3)=C12 (some centres undefined)
Potency [1]: inactive | Potency [2]: 3.16 µM (active) | activity change, positive = activation [3]: -65.7% [at 11.4 µM] (inactive) | Potency [5]: inactive

C=CCOC(=O)C(C(C)=O)C(NC(=O)OC)c1ccc(F)cc1 (centres undefined)
Potency [1]: inactive | Potency [2]: 3.16 µM (active) | activity change, positive = activation [3]: -78% [at 11.4 µM] (inactive) | Potency [4]: inactive | Potency [5]: 0.398 µM (active)

CCCCOC(OCCCC)[C@H](O)CSc1ccc2ccccc2c1
Potency [1]: 2 µM (active) | Potency [2]: 5.01 µM (active) | activity change, positive = activation [3]: -60.8% [at 11.4 µM] (inactive) | Potency [5]: 3.16 µM (active)

C=CCOC(=O)C(C(C)=O)C(NC(=O)OC)c1ccccc1 (centres undefined)
Potency [1]: inactive | Potency [2]: 3.98 µM (active) | activity change, positive = activation [3]: -86.9% [at 11.4 µM] (inactive) | Potency [4]: inactive | Potency [5]: 0.631 µM (active)

COC(=O)C1=C(C)N(Cc2ccccc2)[C@]23O[C@](C(=O)OC)(C(=O)N2C1c1ccccc1)C(C(=O)OC)C3C(=O)OC (some centres undefined)
Potency [1]: inactive | activity change, negative = inhibition [2]: -20.8% [at 11.4 µM] (inactive) | activity change, positive = activation [3]: -46.5% [at 11.4 µM] (inactive) | Potency [4]: inactive | Potency [5]: inactive

COc1cccc([C@@H]2Oc3ccc(OC)cc3/C(=N/OC[C@@H](C)[C@H](OCc3ccccc3)C(C)C)[C@@H]2O)c1
Potency [1]: 3.98 µM (active) | Potency [2]: 3.16 µM (active) | activity change, positive = activation [3]: -89.7% [at 11.4 µM] (inactive) | Potency [5]: 2 µM (active)

C=COCC1CN2C(CCC(C)C2c2ccc(Br)cc2)C(=O)O1 (centres undefined)
Potency [1]: inactive | Potency [2]: 3.16 µM (active) and 794 nM (active) | activity change, positive = activation [3]: -65.3% [at 11.4 µM] (inactive) and -87.4% [at 11.4 µM] (inactive) | Potency [4]: inactive | Potency [5]: 316 nM (active) and 79.4 nM (active)

Cc1ccc(S(=O)(=O)N[C@@H](CCc2ccccc2)CC(=O)C(C)(C)C)cc1
Potency [1]: 3.98 µM (active) | Potency [2]: 1.58 µM (active) | activity change, positive = activation [3]: -96.1% [at 11.4 µM] (inactive) | Potency [5]: 1.58 µM (active)

COc1ccc(O[C@H]2C=C[C@@H](c3ccccc3)O[C@H]2CO/N=C2/c3cc(OC)ccc3O[C@@H](c3cccc(OC)c3)[C@H]2O)cc1
Potency [1]: 3.16 µM (active) | Potency [2]: 3.16 µM (active) | activity change, positive = activation [3]: -100% [at 11.4 µM] (inactive) | Potency [5]: 0.501 µM (active)

Cc1cc(C)cc(C#CC2C=CC(Oc3ccc(C4CCCC4)cc3)C(CO)O2)c1 (centres undefined)
Potency [1]: inactive | Potency [2]: 3.98 µM (active) | activity change, positive = activation [3]: -81.6% [at 11.4 µM] (inactive) | Potency [4]: inactive | Potency [5]: inactive

COc1ccc(O[C@H]2C=C[C@@H](c3ccccc3)O[C@H]2COC(=O)CC/C(C)=N\O[C@@H](C)c2cn([C@H](CO)Cc3ccccc3)nn2)cc1
Potency [1]: 1.26 µM (active) | Potency [2]: 3.98 µM (active) and 5.01 µM (active) | activity change, positive = activation [3]: -87.6% [at 11.4 µM] (inactive) and -97.7% [at 11.4 µM] (inactive) | Potency [5]: 63.1 nM (active) and 631 nM (active)

CC(=O)OCC1OC(C#CCCc2ccccc2)C=CC1OC(C)=O (centres undefined)
Potency [1]: inactive | Potency [2]: 3.16 µM (active) | activity change, positive = activation [3]: -61.8% [at 11.4 µM] (inactive) | Potency [4]: inactive | Potency [5]: inactive

CCOC(=O)OCC1C=C[C@H](c2cc(-c3ccccc3)ccc2O)C(c2ccc(C(C)=O)cc2)O1 (some centres undefined)
Potency [1]: 0.316 µM (active) | Potency [2]: 3.16 µM (active) | activity change, positive = activation [3]: -86.1% [at 11.4 µM] (inactive) | Potency [5]: 3.16 µM (active)

COc1cccc(/C=C/C2=CC3(C)CC2(C)C(c2cccc(OC)c2)CC3=O)c1 (centres undefined)
Potency [1]: 3.16 µM (active) | Potency [2]: 3.98 µM (active) | activity change, positive = activation [3]: -78.1% [at 11.4 µM] (inactive) | Potency [5]: 2 µM (active)

COC(=O)C1=C(C)N(Cc2ccccc2)[C@]23O[C@](C(=O)OC)(C(=O)N2C1c1ccccc1)C1CCOC(=O)C13 (some centres undefined)
Potency [1]: inactive | Potency [2]: 2.51 µM (active) | activity change, positive = activation [3]: -70.4% [at 11.4 µM] (inactive) | Potency [4]: inactive | Potency [5]: inactive

CN(C)c1cccc(OC2C=CC(C#Cc3ccccc3)OC2CO)c1 (centres undefined)
Potency [1]: inactive | Potency [2]: 3.98 µM (active) | activity change, positive = activation [3]: -83.1% [at 11.4 µM] (inactive) | Potency [4]: inactive | Potency [5]: 3.98 µM (active)

COC(=O)C/C=C\[C@@H](C)[C@@H](/C=N\OC[C@@H]1O[C@H](c2ccccc2)C=C[C@@H]1Oc1ccc(OC)cc1)NS(=O)(=O)c1ccc(C)cc1
Potency [1]: 1.26 µM (active) | Potency [2]: 5.01 µM (active) | activity change, positive = activation [3]: -96.1% [at 11.4 µM] (inactive) | Potency [5]: 0.398 µM (active)
